Test results from PubChem BioAssay (NCI).
About 83,000 compounds went through this panel and 20% of them were active in at least one assay; those are over-represented in the sample as a whole.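 Each cell line was grown in a 96-well plate and treated with one concentration of compound for 48 hours. Values below 10 were considered active.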 Values without a mark were called inactive. Active and inactive are the calls of the source.

test system: 786-0 renal; assay: NCI-60 one-dose screen, 48 h (100 = growth as untreated, 0 = no growth, -100 = all killed); conditions: 10 µM unless noted

Question: Which growth does the source give for `CCn1cc(C(=O)N/N=C/c2ccc(Br)cc2)c(=O)c2cc(F)c(N3CCNC(C)C3)c(F)c21` (stereo not given) here?
Answer: The growth was 63.9%.

Question: `CCSC1=CC(=O)c2ccccc2C1=O` was tested. Which growth did it give?
Answer: The growth was 111%.

Question: For `N#Cc1c(NC(=O)c2cccs2)[n+]([O-])c2ccc(Cl)cc2[n+]1[O-]`, which growth is on record?
Answer: The growth was 107%.

Question: How did the growth turn out when `O=C(c1ccc(Cl)cc1Cl)N1c2ccccc2Sc2ccccc21` was run?
Answer: Its growth is 67%.

Question: `CN(C)c1ccc(/C=C/C(=O)c2ccc(Nc3nc(Nc4ccc(F)cc4)nc(Nc4ccc(Cl)cc4)n3)cc2)cc1` was tested. Which growth did it give?
Answer: Its growth is 71.2%.

Question: How did the growth turn out when `CCN1C(=O)N(CC)C2C1NN=c1s/c(=C3\C(=O)N(CCc4ccccc4)c4ccccc43)c(=O)n12` (stereo not given) was run?
Answer: Its growth is 22.1%.

Question: Which growth does the source give for `Cn1c(/C=C/[N+](=O)[O-])cc2ccccc21` here?
Answer: Its growth is 75.7%.

Question: `CCN(CCO)CC(C)Nc1ccc([N+](=O)[O-])c2sc3ccccc3c(=O)c12` (stereo not given) was tested. Which growth did it give?
Answer: Its growth is 34.3%.

Question: `CCOC(=O)C1CCN(c2ccc(N3C[C@@H](CNCc4ccc(C(=N)N)cc4)OC3=O)cc2)CC1` was tested. Which growth did it give?
Answer: Its growth is 100%.

Question: For `CC1=NN(c2ccc(Cl)cc2)CC1(C)N=O` (stereo not given), which growth is on record?
Answer: The growth was 73.1%.

Question: How did the growth turn out when `CCN1C(=O)N(CC)C2C1NN=c1s/c(=C\c3ccccc3Br)c(=O)n12` (stereo not given) was run?
Answer: Its growth is 17.4%.

Question: With `Cc1cc(N2CCN(C)CC2)nc(NCc2cc(Nc3ccnc4cc(Cl)ccc34)ccc2F)n1` as the molecule, how does the growth read?
Answer: The growth was -26.9% (active).

Question: With `c1ccc2cc(Cn3c[n+](Cc4ccc5ccccc5c4)c4ccccc43)ccc2c1` as the molecule, how does the growth read?
Answer: The growth was -68.2% (active).

Question: How did the growth turn out when `Cc1ccc2[nH]c(-c3ccc(S(C)(=O)=O)cc3)c(/C=N/N=C(N)N)c2c1` was run?
Answer: Its growth is 44.9%.

Question: Which growth does the source give for `COc1ccc(-c2cc(C(=O)N3N=C(c4ccc(N)cc4)CC3c3ccccc3)c3ccccc3n2)cc1` (stereo not given) here?
Answer: The growth was 37.3%.

Question: Which growth does the source give for `COc1cccc(/C=C/C(=O)c2cc3c(N)c(C(=O)Nc4cccc(Cl)c4C)sc3nc2C)c1` here?
Answer: Its growth is -43.8% (active).

Question: For `O=C(CBr)CN1C(=O)c2ccccc2C1=O`, which growth is on record?
Answer: The growth was 101%.

Question: Which growth does the source give for `C=C(CN1CC=CCC1)[C@@H]1CC[C@]2(CO)CC[C@]3(C)[C@H](CC[C@@H]4[C@@]5(C)CC[C@H](O)C(C)(C)[C@@H]5CC[C@]43C)[C@@H]12` here?
Answer: The growth was 113%.

Question: With `N=C(N)c1ccc(-c2ccc(-c3ccc(Cl)cc3)o2)o1` as the molecule, how does the growth read?
Answer: Its growth is 1.68% (active).

Question: Which growth does the source give for `CC(O)c1ncc(/C=C2\SC(=S)N(Cc3ccccc3)C2=O)s1` (stereo not given) here?
Answer: Its growth is 87.3%.

Question: With `O=C(/C=C\c1ccco1)/C=C/c1ccco1` as the molecule, how does the growth read?
Answer: The growth was 110%.

Question: For `CCCCNC1=C(OCC)C(=O)c2ccccc2C1=O`, which growth is on record?
Answer: Its growth is 94.8%.

Question: Which growth does the source give for `C#CC#CC#CC#CC#CC#CC#CC#CC[C@H]1OC[C@H](COC(=O)O[C@@H](C(=O)O[C@H]2C[C@@]3(O)[C@@H](OC(=O)c4ccccc4)[C@@H]4[C@]5(OC(C)=O)CO[C@@H]5C[C@H](O)[C@@]4(C)C(=O)[C@H](OC(C)=O)C(=C2C)C3(C)C)[C@@H](NC(=O)c2ccccc2)c2ccccc2)O1` here?
Answer: The growth was 83.5%.

Question: How did the growth turn out when `CCn1c2ccc(O)cc2c2c(C)c3c[n+](C(C)C)ccc3c(C)c21` was run?
Answer: The growth was 56.1%.

Question: With `C=CCOC(=O)C1=C(C)NC(=O)NC1c1c(Cl)n(C)c2ccccc12` (stereo not given) as the molecule, how does the growth read?
Answer: Its growth is 91.3%.
